Results taken from PubChem BioAssay (NCI).
This is part of a sample that, as a whole, favours compounds with a hit. Of some 83,000 tested, about 20% had one in any assay.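 Plates (96-well) were seeded with cells, treated with compound at one concentration, and incubated for 48 hours before percent growth was determined.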 Activity calls are given as the source filed them. How the source made its calls: active means growth percent below 10; inactive means the rest.

Assays:
Experiment in all cases: NCI-60 one-dose screen, 48 h (100 = growth as untreated, 0 = no growth, -100 = all killed)
Conditions in all cases: 10 µM unless noted
HCT-15 colon = system: HCT-15 colon
HT29 colon = system: HT29 colon
SNB-75 CNS = system: SNB-75 CNS
SNB-19 CNS = system: SNB-19 CNS
U251 CNS = system: U251 CNS
PC-3 prostate = system: PC-3 prostate
SK-MEL-5 melanoma = system: SK-MEL-5 melanoma
UACC-62 melanoma = system: UACC-62 melanoma
LOX IMVI melanoma = system: LOX IMVI melanoma
SK-MEL-28 melanoma = system: SK-MEL-28 melanoma

| Compound | growth (HCT-15 colon) | growth (HT29 colon) | growth (SNB-75 CNS) | growth (SNB-19 CNS) | growth (U251 CNS) | growth (PC-3 prostate) | growth (SK-MEL-5 melanoma) | growth (UACC-62 melanoma) | growth (LOX IMVI melanoma) | growth (SK-MEL-28 melanoma) |
| --- | --- | --- | --- | --- | --- | --- | --- | --- | --- | --- |
| CSc1nc2ccccc2cc1/C=C1/C=C(c2ccccc2)NC1=O | 41.3% (inactive) | 38.9% (inactive) | 79.3% (inactive) | 80.1% (inactive) | 78.8% (inactive) | 70.4% (inactive) | 82.3% (inactive) | 64% (inactive) | 74.4% (inactive) | 92.6% (inactive) |
| O=S(=O)(Nc1ccc(Cl)c(C(F)(F)F)c1)c1ccc(-c2cnc(C3CC3)o2)cc1 | 22.5% (inactive) | 5.34% (active) | -2.82% (active) | 18.3% (inactive) | 4.81% (active) | 4.35% (active) | 18.6% (inactive) | -10.2% (active) | 32.9% (inactive) | 19.4% (inactive) |
| CCCCCCCCCc1ccc(OCCOCCOCCOCCOCCOCCOCCOCCOCCO)cc1 | 10.4% (inactive) | 15.2% (inactive) | 36.6% (inactive) | 28.6% (inactive) | 16.4% (inactive) | 9.37% (active) | -77.3% (active) | 11.7% (inactive) | 7.91% (active) | 34.4% (inactive) |
| Cc1cc(C(=O)O)c(C)n1-c1cccc(C(=O)O)c1 | 9.52% (active) | 28.4% (inactive) | 121% (inactive) | 87% (inactive) | 64.2% (inactive) | 98.4% (inactive) | 95.8% (inactive) | 85.1% (inactive) | 65% (inactive) | 102% (inactive) |
| O=C1NC2(Nc3ccccc31)C(=O)Nc1c(Cl)cc(Cl)cc12 (stereo not given) | 108% (inactive) | 107% (inactive) | 80% (inactive) | 104% (inactive) | 104% (inactive) | 103% (inactive) | 99.9% (inactive) | 101% (inactive) | 95.9% (inactive) | 118% (inactive) |
| Cc1cccc(CNc2c3ccccc3nc3ccccc23)c1 | 15.9% (inactive) | 5.15% (active) | 37% (inactive) | 29.7% (inactive) | 23.7% (inactive) | 24.9% (inactive) | 19.8% (inactive) | 42.8% (inactive) | 6.25% (active) | 58.8% (inactive) |
| Cc1cc(N2CCN(CC(=O)Nc3ccc4c(ccn4C)c3)CC2)nc(N2CCCCCC2)n1 | 79% (inactive) | 56.9% (inactive) | 90.1% (inactive) | 89.1% (inactive) | 85.9% (inactive) | 82.8% (inactive) | 92.1% (inactive) | 84.3% (inactive) | 92.8% (inactive) | 96.9% (inactive) |
| COC(=O)[C@]12CCC(C)(C)C[C@H]1[C@H]1/C(=N/OCCc3nn[nH]n3)C[C@@H]3[C@@]4(C)CC[C@H](OC(C)=O)C(C)(C)[C@@H]4CC[C@@]3(C)[C@]1(C)CC2 | 33.3% (inactive) | 43.1% (inactive) | 43% (inactive) | 34% (inactive) | 36.3% (inactive) | 26.7% (inactive) | -45% (active) | 13.2% (inactive) | 19.8% (inactive) | 41.9% (inactive) |
| CC1(C)CC(=O)C2=C(C1)N(c1ccc(OC(F)(F)F)cc1)C(N)=C(C#N)C2c1ccc(Br)cc1F (stereo not given) | 71.4% (inactive) | 79.7% (inactive) | 54.1% (inactive) | 34.4% (inactive) | 56.2% (inactive) | 51.9% (inactive) | 92.9% (inactive) | 78.5% (inactive) | 54.5% (inactive) | 90.8% (inactive) |
| CCCCCCCCCCCCCCCCCCOc1ccccc1CC(=O)OCC[N+](C)(C)C | 57.5% (inactive) | 8.73% (active) | -16.4% (active) | 29.9% (inactive) | -76.6% (active) | 5.84% (active) | 25.3% (inactive) | 18.6% (inactive) | 29.3% (inactive) | 64.8% (inactive) |
| O=C1c2c(c3c4ccccc4[nH]c3c3ccc4ccccc4c23)C(=O)N1CCN1CCNCC1 | -45.2% (active) | -14.6% (active) | 85% (inactive) | 74.3% (inactive) | -11.2% (active) | 56.6% (inactive) | 73.5% (inactive) | 82% (inactive) | -87.2% (active) | 100% (inactive) |
| Fc1ccc(CNc2c3ccccc3nc3ccccc23)c(F)c1 | 28.7% (inactive) | 21.8% (inactive) | 81.1% (inactive) | 41.5% (inactive) | 44.1% (inactive) | 68.9% (inactive) | 69.4% (inactive) | 59.1% (inactive) | 21.5% (inactive) | 90.4% (inactive) |
| Nc1nc2ccc(-c3nc4ccc5[nH]ncc5c4c4c3CCCC4)cc2s1 | 107% (inactive) | 99.2% (inactive) | 100% (inactive) | 97.7% (inactive) | 102% (inactive) | 100% (inactive) | 111% (inactive) | 102% (inactive) | 105% (inactive) | 120% (inactive) |
| CCN(CC)CCn1c2ccc(OC)cc2c2sc3cc(OC)ccc3c(=O)c21 | 8.79% (active) | 0.172% (active) | 85.9% (inactive) | 28.9% (inactive) | 20.5% (inactive) | 25.6% (inactive) | 57% (inactive) | 47.2% (inactive) | -75% (active) | 29.7% (inactive) |
